An excerpt weighted towards active compounds, which were near 28% of everything screened.
CYP2C19 act – cytochrome P450 2C19 (human) activation. AID 1025. P33261. activation factor at 5 µM. recombinant CYP2C19, luciferin-H EGE luminescence; hits give high values; 0 = fully inhibited enzyme, 1 = untreated enzyme. 96,000 tested, under 10 active;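 active = activation factor of at least 2 at 5 µM in the primary screen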;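 also: 0 = wells with 2.5 mM tranylcypromine and 1 = vehicle-only wells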
CYP2C9 act – increases human cytochrome P450 2C9 activity; P11712; recombinant CYP2C9, luciferin-H conversion, luminescence; hits give high values; factor 1 = untreated enzyme, 0 = blocked; activation factor at 5 µM; 96,000 tested, 1.4% active;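 active = activation factor of 2 or more for CYP2C9 at a 5 µM dose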;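 also: 0 = sulfaphenazole-blocked wells and 1 = vehicle-only wells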
Target sequence (P11712 whole entry, looked up): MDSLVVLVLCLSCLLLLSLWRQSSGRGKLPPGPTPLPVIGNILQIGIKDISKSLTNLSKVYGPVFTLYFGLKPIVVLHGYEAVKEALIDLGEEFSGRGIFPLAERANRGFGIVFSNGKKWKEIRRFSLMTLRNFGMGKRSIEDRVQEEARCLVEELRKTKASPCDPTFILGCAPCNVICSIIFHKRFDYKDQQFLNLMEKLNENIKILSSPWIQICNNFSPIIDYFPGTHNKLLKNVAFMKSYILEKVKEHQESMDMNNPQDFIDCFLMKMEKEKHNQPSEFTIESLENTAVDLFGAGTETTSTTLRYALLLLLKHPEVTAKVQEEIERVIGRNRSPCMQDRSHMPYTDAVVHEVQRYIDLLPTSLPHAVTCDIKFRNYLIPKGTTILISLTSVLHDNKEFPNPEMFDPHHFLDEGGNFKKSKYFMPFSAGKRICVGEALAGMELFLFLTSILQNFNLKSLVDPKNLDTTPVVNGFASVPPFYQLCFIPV
Pyk2 oligo antag – antagonists of human Pyk2 oligomerization; Q293 cells, Pyk2 FERM NanoBiT luminescence; hits give low values; 99,000 tested, 0.83% active; z-score (the deposit names both 25 µM and 10 µM); Q14289; AID 1347419;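 active = Z-score of -3 or lower, scaled per plate to the spread of control and sample wells; inactive = z-score above -3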;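 also: negative z-score means lost luminescence so less FERM oligomerization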
CYP2C19 inhib – human CYP2C19 inhibition. CYP2C19 Supersomes, luciferin-H EGE luminescence, 30 min. inhibition, % at 5 µM. 96,000 tested, 21% active;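 active = CYP2C19 inhibition above a set limit at 5 µM in the primary screen, cut at about 50% in these data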;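 also: plate controls were negative control wells for no effect and 2.5 mM tranylcypromine positive control for full effect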
CYP2C9 inhib – human CYP2C9 inhibition; 96,000 tested, 20% active; P11712; inhibition, % at 5 µM; CYP2C9 Supersomes, luciferin-H conversion, luminescence;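 active = blocking of liver enzyme CYP2C9 beyond about 50% at 5 µM, limit read from the data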
Numbers without * were called inactive; . = not tested or not shown.

SMILES	CYP2C19 act	CYP2C9 act	Pyk2 oligo antag	CYP2C19 inhib	CYP2C9 inhib
O=C(Nc1ccc(-c2cc3ccccc3oc2=O)c(Cl)c1)c1cccnc1	0.8	2.2*	2.3	22	-120
O=C(Nc1ccc(F)cc1)NC1CCCCC1	0.8	0.8	-0.05	23	19
CNC(=O)CC(C(=O)O)c1ccc(OC(C)C)cc1 (stereo not drawn)	1	0.8	1.9	4	16
CCOc1cccc(OCCCNCCCOC)c1	1.1	1	0.17	-8	-2
CSc1ccc(Cl)c(C(=O)OCC(=O)NCc2ccco2)c1	0.1	0.6	2	93*	43
O=S(=O)(Nc1cccc(-c2cn3cccnc3n2)c1)c1ccc(F)cc1	.	.	-0.33	.	.
C=CCn1c(Cc2cccs2)nnc1SCC(=O)c1ccc2ccccc2c1	0.4	0.7	0.14	55*	27
C=CCn1c(CSc2nc3ccccc3s2)nnc1SCC(=O)OCC	0.2	0.6	1.4	77*	42
O=C(COC(=O)c1cccs1)NCc1ccco1	0.3	0.8	0.04	70*	20
COc1ccc(S(=O)(=O)N2CCC(=O)N2)cc1	1	0.9	0.8	4	10
O=C(COC(=O)c1ccc(NS(=O)(=O)c2ccc3c(c2)OCCO3)cc1)NC1CC1	0.9	0.4	1.4	15	62*
COc1ccc(-c2nnn(CCc3nn[nH]n3)n2)cc1	.	.	1.6	.	.
CC(C)N(C(=O)COC(=O)c1cc(Cl)cc(Cl)c1N)C(C)C	0.2	0.3	-0.04	83*	66*
COC(=O)c1ccc(S(=O)(=O)N2CCCCC2)o1	0.8	1	0.08	23	5
COc1cccc(N=C2SC(C(=O)Nc3ccccc3F)CC(=O)N2C)c1 (stereo not drawn)	0.6	0.4	0.27	36	62*
Cc1ccc(CNC(=O)Cc2csc(Nc3nc(=S)[nH]c4ccccc34)n2)cc1	0.4	0.2	.	65*	82*
Cc1sc2ncnc(OCC(=O)NCc3cccs3)c2c1C	.	.	0.55	.	.
COc1ccc(C2N(c3ccc(F)cc3)C(=O)C3CCCN32)cc1 (stereo not drawn)	0.5	0.6	.	49	42
COc1ccc(N2CCN(C(=O)c3ccc(C)c(Cl)c3)CC2)cc1	0.7	1	-0.46	27	2
COc1ccc(CNC(=O)CCS(=O)(=O)c2cccc3nonc23)cc1	0.3	0.7	-0.94	74*	30
CCCCOCCCNC1=NCCCCC1	1	1	0.57	-1	0
O=C(NCc1ccccc1)/C(NC(=O)c1ccccc1)=C(/Sc1ccccn1)c1ccccc1	.	.	-4.1*	.	.
COc1cc(C2/C(=C(/O)c3ccc(OCC(C)C)cc3)C(=O)C(=O)N2CCN(C)C)ccc1O (stereo not drawn)	0.3	0.9	2.2	68*	8
Cc1ccc(N2CC(C(=O)Nc3ccc(S(=O)(=O)N4CCCC4)cc3)CC2=O)cc1 (stereo not drawn)	0.7	0.5	-1.2	27	50
Cc1cccc(NC(=O)CN(C)S(=O)(=O)c2cccc3cccnc23)c1	0.5	0.5	.	48	54*
SMILES	CYP2C19 act	CYP2C9 act	Pyk2 oligo antag	CYP2C19 inhib	CYP2C9 inhib
O=C(NCc1ccccc1)C12CC3CC(CC(C3)C1)C2	0.7	1	0.09	31	-3
O=C(CSc1ncn[nH]1)N1N=C2/C(=C/c3ccco3)CCCC2C1c1ccco1 (stereo not drawn)	0.1	0.1	-0.2	88*	94*
CCOC(=O)C1=C(O)C(Nc2nccs2)(C(F)(F)F)N=C1C (stereo not drawn)	0.8	1.1	-1	16	-14
Cc1ccc(CNn2cnnc2SCc2ccc(F)cc2)cc1	.	.	-0.16	.	.
Cc1ccc(NC(=O)C2(NC(=O)c3cccc(N4C(=O)CSC4c4ccccc4)c3)CCCCC2)cc1 (stereo not drawn)	1	0.2	-0.9	4	84*
CC(=O)c1sc(NC(=O)C=C(C)C)nc1C	0.8	0.6	0.46	22	36
CCN=C(Nc1ccc(Cl)cc1)c1cccnc1	1	1	-1.1	-4	-5
CCn1cc([N+](=O)[O-])c(C(=O)Nc2cc(C)on2)n1	0.9	1.2	-0.86	6	-18
CCCn1c(C(O)c2ccc3c(c2)OCO3)nc2ccccc21 (stereo not drawn)	0	0.4	-1.1	98*	60*
CC(=O)Nc1ccc(S(=O)(=O)N2CCSC2c2ccccc2)cc1 (stereo not drawn)	0.4	0.7	-0.97	59*	31

Assay outcomes (PubChem)
